About 2,100 (3.2%) of roughly 65,000 compounds showed an effect of 50% or more. The median lay at about -52%. Only a selection was taken, and strong results are over-represented in it overall.
The compounds below were run on Plasmodium falciparum (assay: Screen against P. falciparum Asexual Blood Stage (ABS), at 5uM). Conditions: tested at 5 uM.
Type: functional, Dd2

Compound | INHIBITION [%]
OCC1CCCCN1CCn1ccnc1-c1nc2ccccc2[nH]1 (configuration not stated) | 13.2
COCc1ccccc1CNc1nnc(C)c(C)c1C#N | -155
COc1ccc(F)c(CN2CCCC(O)(CNCC(C)(C)C)C2=O)c1 (configuration not stated) | 50.2
CCc1nccn1CC(=O)Nc1cccc(N2CCCC2)c1 | -50.9
CCCn1cc(NC(=O)c2ccc(S(=O)(=O)CC)cc2)ccc1=O | -1.56
Cc1ccc(OC2(C(=O)NC(C)Cc3ccsc3)CCNCC2)cc1 (configuration not stated) | 52.5
Cc1cccc(C(C(=O)NC(C)(C)CN2CCCC2)N(C)C)c1 (configuration not stated) | 38.5
O=C1CN(c2ccc(CNC(=O)Nc3nnc(C4CC4)s3)cc2)CCN1 | -5.48
CC(C)C(=O)N1CCC([C@@H]2C[C@H](C(F)F)n3ncnc3N2)CC1 | 12.2
Cn1cnc2c1CCN(Cc1csc(-c3ccccc3)n1)C2 | -10.7
Cc1nc(C)n(CC2CCCN2Cc2cc(-c3cccs3)on2)n1 (configuration not stated) | 65.2
CN(C)C(C(=O)NCc1cc(C(C)(C)C)n[nH]1)c1ccc(F)cc1 (configuration not stated) | -1.64
O=C1N(Cc2ccccc2F)CCCC12CCN(C1CCSCC1)C2 (configuration not stated) | 34.2
CCN(CC)CCn1cnc(-c2ccccc2)c1-c1cnn(CC)c1 | 20.8
CCc1nc(CN2CCCC(N(C)CCc3cccs3)C2)no1 (configuration not stated) | 12.3
Cc1cnn(CC2CCN(CC(O)Cn3cccn3)CC2)c1 (configuration not stated) | -78.8
COc1ccc2[nH]cc(-c3ccnc(N4CCC(C)CC4)n3)c2c1 | -172
CCCNc1ncc(-c2cc(C3CC3)nc(N)c2C#N)cn1 | 55.8
c1ccc(COc2cccc(CNC3CCc4ncnn4C3)c2)cc1 (configuration not stated) | 24.8
Cc1[nH]c2ccc(Cl)cc2c1CCNc1ncnc2c1CCNC2 | 52
CCc1nnc2n1CCN(Cc1ncc(-c3ccccc3)o1)C2 | 46.9
Cn1cc(-c2nc(C3CCN(CC4CC4)CC3)cc3c2ncn3C)cn1 | -98.2
CCC[C@@H]1CN(C(=O)c2conc2-c2ccccc2)C[C@H]1N(C)C | 52.8
CCNC(=O)C1CCN(Cc2ccc(C(=O)Nc3nnc(C)s3)cc2)C1 (configuration not stated) | -162.2
CCc1noc(C2CCCCN2C(=O)c2nnc3ccccc3n2)n1 (configuration not stated) | 65.5
CN(Cc1ccc(F)cc1F)Cc1cc2c(cc1Br)OCCO2 | -30.1

Compound | INHIBITION [%]
CC(=O)Nc1cccc(OCCNC(=O)N(C)Cc2ccccc2)c1 | -47.8
O=C(c1cc(-n2cccn2)ccc1Cl)N1CCC(N2CCCC2=O)CC1 | -100
Cc1cccc(CN2C[C@@H]3CCCO[C@@H]3[C@H](Nc3ccccn3)C2)n1 | 55.6
Cc1nn(C)c2c(N3CCN(C(=O)C4CCCO4)CC3)ncnc12 (configuration not stated) | 9.5
Fc1ccc(CN2CCO[C@H]3[C@H](OCC4CCCC4)CC[C@@H]32)cc1 | -74.2
CCn1ncc(CN2C[C@@H]3CCCN3C[C@@H]2CCSC)c1C | -116
CCN1CCC(NC(=O)NCC(O)c2ccc(Cl)c(F)c2)CC1 (configuration not stated) | -34.9
Cc1ccc2c(c1)CN(C(=O)c1ccncc1)C(CN(C)C)CO2 (configuration not stated) | 13
CCC(=O)Nc1ccc2c(c1)C1(CCOCC1)CN2CCOC | -59.9
O=C(NCCO)C1(Cc2ccccc2-c2cccnc2)CCOCC1 | -31.7
COc1cc(NCc2ncc[nH]2)ccc1Br | -173
Cc1cccc(CN2CCC3(CCN(c4ncccn4)C3)C2=O)c1 (configuration not stated) | -63.6
Cc1cc2c(c(-c3cncc(C(=O)N4CCCC4)n3)c1)OC(CN)C2 (configuration not stated) | 4.12
Cc1ccc2cccc(S(=O)(=O)N(C)CC3CCN(C)CC3)c2n1 | 58.6
CN(C)c1nc(N2CCCC2)nc2c1CCN(Cc1nccn1C)CC2 | 7.51
Cn1c(CN2CCCCCC2)cc(=O)c(O)c1CN1CCCC1 | 60.2
CN1CC2(CCCN(c3nc(N)nc4c3CCCC4)C2)OC1=O (configuration not stated) | -29.7
COc1cccc(C(O)CNC(=O)CC2CCCCC2)c1 (configuration not stated) | -143
CC(=O)N1CCC2(CC1)CN(C(=O)c1cccnc1)c1ccc(F)cc12 | -31.7
CC(=O)N1CCc2nc(-c3ccccc3)nc(NC(C)C)c2CC1 | -25.6
CC(C)c1cc(CN(C)C(=O)C(C)N2CCc3ccccc3C2)no1 (configuration not stated) | -28.5
COCCN1CCCCC12CC(=O)N(c1ccccc1OC)C2 (configuration not stated) | -78.3
CCc1nc2c(c(NC3CCC3)n1)CCN(C(=O)CO)CC2 | -35.7
O=C(c1ccc(S(=O)(=O)NCCc2ccncc2)cc1)N1CCCC1 | -36.5
c1ccc(Cn2ccnc2CNC2CCCOc3ccccc32)cc1 (configuration not stated) | 42.5
Cc1nc(CNCC2CCCN2c2cccnn2)cs1 (configuration not stated) | -34.2

Reference: ChEMBL document CHEMBL4513216, “Probing the Open Global Health Chemical Diversity Library for Multistage-Active Starting Points for Next-Generation Antimalarials” (ACS Infect Dis, 2020)
